PAX8 inh HTS: PAX8 transcriptional activity inhibition | RMG-I TPO-luciferase reporter, SteadyGlo, 24 h | inhibition, % at 12.6 µM | 1.2% of 360,000 active | AID 652154;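 active = mean replicate inhibition at least 60% with every replicate also reaching 60%; inconclusive = only one of the two criteria is met; inactive = mean below 60% and not all replicates reaching 60%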;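 also: luciferase light reporting Pax8 driven TPO promoter activity; plate controls were median of neutral control wells for no effect and mitoxantrone controls for full effect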
KKLEB cytotox: counter-screen for CF NF-kB inhibitors: cytotoxicity. activity change (cytotoxicity), % at 5 µM. AID 602141. 0.36% of 360,000 active. KKLEB CF airway cells viability, ATPlite luminescence, overnight; hits give low values; cells stimulated with P. aeruginosa culture filtrate;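 active = corrected activity change at or below -50% at 5 µM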
LGR2 inh: blocks bursicon-induced cAMP signaling via Drosophila LGR2; HEK293 LGR2, CRE-luciferase, bursicon-stimulated, 4 h; 0.35% of 380,000 active; inhibition, % at 9.99 µM;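 active = drop in luminescence signal, shown as inhibition above about 50% in the replicate tests, limit read from the data, passing the limit was not always enough; inconclusive = probably only some replicates passing the limit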;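 also: agonist challenge used bursicon conditioned medium at about half maximal strength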
CF NFkB inh: blocks PAF-induced NF-kB reporter in cystic fibrosis cells; KKLEB NF-kB-GFP reporter, GFP fluorescence overnight; inhibition, % at 5 µM; 0.86% of 360,000 active; AID 588850;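 active = at least 50% inhibition at 5 µM, scaled per plate between neutral and stimulator controls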;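 also: PAF is a Pseudomonas aeruginosa culture filtrate used as stimulus; plate controls were PAF-stimulated DMSO wells for no effect and unstimulated DMSO wells for full effect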
EWS-Fli inh: blocks EWS/Fli oncoprotein-driven transcription; A673 NR0B1-luciferase reporter, viability-normalised; inhibition, % at 12.6 µM; 0.67% of 350,000 active; AID 651661;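 active = mean inhibition of at least 50% after viability correction, with every replicate also passing that limit; inconclusive = mean reaches 50% but only one of two replicates passes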;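 also: firefly luciferase signal divided by Alamar Blue viability fluorescence both relative to DMSO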
Shn3 3UTR inh: inhibitors of Schnurri-3 3'UTR reporter in osteoblasts. Clone20 osteoblast Shn3 3'UTR firefly luciferase, 24 h. inhibition, % at 12.5 µM. 0.52% of 360,000 active;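 active = mean inhibition of at least 75% with every replicate also reaching 75%; inconclusive = mean inhibition at least 75% but some replicate below; inactive = mean inhibition below 75%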;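 also: 0% = median of neutral control wells and 100% = pilot-screen positive control compound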
* marks the source's active call; other numbers are inactive results; ? = inconclusive; nt = no result shown. Compounds with a hit are over-represented: about 2% of the library has one in this group of screens.

SMILES	PAX8 inh HTS	KKLEB cytotox	LGR2 inh	CF NFkB inh	EWS-Fli inh	Shn3 3UTR inh
CCN1C(=O)CC(c2ccccc2)N(C2CCCC2)c2nc(Nc3ccc(C(=O)NC4CCN(C)CC4)cc3OC)ncc21 (stereo unspecified)	nt	-20	nt	-75	nt	66
Cc1noc(C)c1NC(=O)Nc1ccc2c(c1)C(=O)N([C@@H](C)CO)C[C@H](C)[C@@H](CN(C)Cc1ccc3c(c1)OCO3)O2	-7	nt	-5	nt	-14	nt
Cc1noc(C)c1S(=O)(=O)N(C)C[C@H]1OCCCC[C@H](C)Oc2ccc(NS(C)(=O)=O)cc2C(=O)N([C@H](C)CO)C[C@@H]1C	nt	nt	-9	nt	-1	nt
CCc1ccc(S(=O)(=O)/N=C2\C=C(Nc3cccc(C(=O)O)c3)C(=O)c3ccccc32)cc1	-25	-46	-112	96*	-87	15
CCCC#Cc1ccc2c(c1)O[C@@H](CN(C)C(=O)c1cnccn1)[C@@H](C)CN([C@@H](C)CO)S2(=O)=O	nt	nt	-28	nt	54*	nt
O=S(=O)(O)c1cccc2c(N=Nc3ccc(O)c4ncccc34)cccc12	nt	3	nt	-3	nt	3
C[C@H]1CCCCO[C@@H](CN(C)Cc2ccc(C(=O)O)cc2)[C@@H](C)CN([C@@H](C)CO)C(=O)c2cc(NS(=O)(=O)c3ccc(Cl)cc3)ccc2O1	87*	nt	7	nt	-17	nt
Cc1cccc(-n2ncc3c(N4CCOCC4)ncnc32)c1	47	-15	90*	-39	68*	23
CCCC#Cc1cnc2c(c1)C(=O)N([C@@H](C)CO)C[C@@H](C)[C@@H](CN(C)S(=O)(=O)c1cn(C)cn1)O2	-17	nt	-8	nt	2	nt
C[C@H](CO)N1C[C@H](C)[C@@H](CN(C)C(=O)Nc2ccc(F)cc2)OCc2ccccc2-c2c(n(C)c3ccccc23)C1=O	100*	nt	27	nt	7	nt
Cc1c(O)ccc(/C(Cc2ccc3ccccc3n2)=N\O)c1O	3	8	nt	17	nt	-10
N/C(=N\OC(=O)c1ccc(Cl)c(Cl)c1)c1ccccn1	nt	-15	68*	1	nt	5
C[C@@H]1CCCCO[C@@H](CN(C)CC2CCCCC2)[C@H](C)CN([C@H](C)CO)C(=O)c2cc(NS(=O)(=O)c3ccc(Cl)cc3)ccc2O1	92*	nt	33	nt	24	nt
O=C(C[C@@H]1CC[C@@H](NS(=O)(=O)c2cccc(F)c2)[C@H](CO)O1)NCc1ccc2c(c1)OCO2	1	nt	10	nt	-10	nt
CC=Cc1ccc2n(c1=O)C[C@H]1[C@H](CO)[C@@H](C(=O)NCC)[C@@H]2N1Cc1ccccc1 (mixture of isomers)	-9	nt	-12	nt	7	nt
COc1ccc(S(=O)(=O)Nc2ccc3c(c2)C(=O)N([C@H](C)CO)C[C@@H](C)[C@@H](CN(C)C(=O)c2ccccc2)OCCCC[C@H](C)O3)cc1	6	nt	3	nt	-9	nt
COc1ccc(OC)c2sc(NC(=O)CCSc3ccccc3)nc12	3	-1	-7	24	0	19
C[C@H]1CCCCO[C@H](CN(C)C(=O)Nc2ccc(F)cc2)[C@@H](C)CN([C@@H](C)CO)C(=O)c2cc(N(C)C)ccc2O1	8	nt	8	nt	-2	nt
O=C(C[C@H]1C=C[C@@H](NC(=O)c2ccc3c(c2)OCO3)[C@@H](CO)O1)NCc1ccc(Cl)cc1	nt	nt	5	nt	0	nt
Cc1ccc(Cl)cc1Nc1nc(-c2sc(NC(=O)c3ccco3)nc2C)cs1	86*	-13	4	-28	49	8
CS(=O)(=O)Nc1ccc2c(c1)[C@@H]1C[C@H](CC(=O)NCc3ccc(Oc4ccccc4)cc3)O[C@@H](CO)[C@@H]1O2	85*	nt	15	nt	43	nt
Cc1cccc(NC(=O)CNC(=O)CSc2ncccn2)c1C	nt	-5	-9	13	-12	-48
COc1ccccc1CCn1cnc(-c2ccccc2)c1CC(C)C	15	nt	52*	nt	26	nt
Cc1cc2nc(-c3ccc[nH]c3=O)n(Cc3ccc(F)cc3)c2cc1C	-15	9	-6	-8	-17	-1
CCN1CCN(Cc2ccc(NC(=O)c3ccc(C)c(NC(=O)c4cncc(-c5cccs5)c4)c3)cc2C(F)(F)F)CC1	nt	-85*	nt	80*	nt	88*
SMILES	PAX8 inh HTS	KKLEB cytotox	LGR2 inh	CF NFkB inh	EWS-Fli inh	Shn3 3UTR inh
FC(F)(F)c1cnc(NNC(=S)Nc2ccccc2Cl)c(Cl)c1	74*	-13	36	40	nt	24
Cc1ccc(-c2ccc3c(c2)O[C@@H](CN(C)C(=O)Nc2ccccc2)[C@@H](C)CN([C@H](C)CO)S3(=O)=O)cc1	68*	nt	9	nt	-19	nt
O=C(Nc1cccc(-c2csc(Nc3ccc(Cl)cc3)n2)c1)c1cc([N+](=O)[O-])cc(C(F)(F)F)c1	79*	-16	4	30	1	62
CNC[C@H]1Oc2ccc(NC(=O)Nc3cccc4ccccc34)cc2C(=O)N([C@H](C)CO)C[C@H]1C	-3	nt	-6	nt	16	nt
CC(=O)c1ccc(Nc2nc(-c3sc(C)nc3C)cs2)cc1	22	-14	97*	-46	66*	-4
COc1ccc2c(c1)/C(=C/c1cc(OC)c(OC)c(OC)c1)C(=O)N2	33	-14	18	30	63*	-3
Cc1cccc(NC(=O)c2nc[nH]c2C(=O)NCCN(CCNC(=O)c2[nH]cnc2C(=O)Nc2cccc(C)c2)CCNC(=O)c2[nH]cnc2C(=O)Nc2cccc(C)c2)c1	8	-21	-49	7	12	-23
CCC(C)Nc1nc(N)c([N+](=O)[O-])c(N2CCCCCC2)n1 (stereo unspecified)	77*	-29	-6	26	14	9
Cc1nc(NC(=O)c2ccco2)sc1-c1csc(Nc2ccc(Cl)cc2Cl)n1	20	-7	-23	22	3	-17
CN1[C@H](CO)[C@@H]2c3ccccc3N(C(=O)Nc3ccccc3F)C[C@@H]21	-70	nt	-10	nt	-41	nt
Cc1ccc(-c2ccc3c(c2)O[C@H](CN(C)Cc2ccncc2)[C@@H](C)CN([C@@H](C)CO)S3(=O)=O)cc1	nt	nt	-7	nt	72*	nt
CN1C(=O)c2cccc(NCCCCCCN3C(=O)c4ccccc4C3=O)c2C1=O	nt	2	nt	-7	nt	88*
COc1cccc(C(=O)Nc2ccc3c(c2)OC[C@H](C)N(C)C[C@H](C)[C@H](OC)CN(C)C3=O)c1	6	nt	28	nt	4	nt
O=C(C[C@@H]1C[C@H]2c3cc(NS(=O)(=O)c4ccc(F)cc4)ccc3O[C@H]2[C@H](CO)O1)NCc1ccc(Oc2ccccc2)cc1	101*	nt	nt	nt	59*	nt
C[C@H](O)C#Cc1ccc2c(c1)O[C@H](CN(C)Cc1ccc(-c3ccccc3)cc1)[C@H](C)CN([C@@H](C)CO)S2(=O)=O	81*	nt	20	nt	15	nt
Cc1ccccc1S(=O)(=O)N1CC[C@@H]2[C@@H](CO)Nc3ccc(-c4cccc(F)c4)cc3[C@@H]21	20	nt	18	nt	12	nt
CC(=O)c1cccc(Nc2cc(C)nc3ccc(C)cc23)c1	-1	-14	-5	-17	13	5
CC1CN(C(=O)Nc2ccccc2)c2ccccc2-[n+]2ccsc21 (stereo unspecified)	4	24	13	3	nt	14
O=C(C1CCOCC1)N1CC(=O)N2[C@@H](CO)[C@@H](c3ccc(C#Cc4cccc(F)c4)cc3)[C@@H]2C1	-14	nt	11	nt	-3	nt
O=C(CCCN1C(=O)/C(=C/c2ccccc2Cl)SC1=S)NNC(=O)c1ccccc1Cl	12	3	-2	8	66*	11
O=C(c1ccc(F)cc1)N1C[C@@H]2N[C@H](C1)C2c1ccc(-c2ccccc2F)cc1 (stereo partly specified)	9	nt	12	nt	3	nt
O=C(C[C@@H]1C[C@H]2c3cc(NC(=O)c4ccc5c(c4)OCO5)ccc3O[C@H]2[C@@H](CO)O1)NCc1ccc(Oc2ccccc2)cc1	-10	nt	53*	nt	-8	nt
Cc1cc(=O)[nH]c(N2CCOCC2)n1	-9	3	-1	12	-7	-19
O=C(Cc1ccccn1)NCC[C@@H]1CC[C@@H](NC(=O)Nc2ccc(C(F)(F)F)cc2)[C@H](CO)O1	15	nt	9	nt	-11	nt

From PubChem
